We go through three molecules from PubChem BioAssay (EPA / NIEHS).

Common to all, as to settings: mRNA level, 48 h; actives raise or lower the signal
Read-out in assay [1]: Cytochrome P450 4A22 (Homo sapiens) (UniProt Q5TCH4)
As to the kind of experiment: LTEA_HepaRG_CYP4A22: Life Technologies and Expression Analysis (LTEA) Assay for Cytochrome P450 4A22 (CYP4A22) using HepaRG (AID 2283495). The method, boiled down: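 Gene expression measured by qRT-PCR against three housekeeping genes (ACTB, GAPDH, POLR2A), with gain or loss fitted relative to 0.5% DMSO vehicle. HepaRG cultures received 48 h chemical treatment, top concentration 100 uM, half-log steps, duplicate wells.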

Read-out in assay [2]: Cytochrome P450 7A1 (Homo sapiens) (UniProt P22680)
Briefly: LTEA_HepaRG_CYP7A1: Life Technologies and Expression Analysis (LTEA) Assay for Cytochrome P450 7A1 (CYP7A1) using HepaRG (AID 2283496). The method, boiled down: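 HepaRG, 48 h exposure, 8-pt half-log series from 100 uM, 0.5% DMSO vehicle, duplicates. Readout: TaqMan qRT-PCR mRNA vs three housekeeping genes; bidirectional curve fit against DMSO baseline.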

Read-out in assay [3]: Glutathione S-Transferase (GSTA2), GSTA2 (gene 2939)
As to the kind of experiment: LTEA_HepaRG_GSTA2: Life Technologies and Expression Analysis (LTEA) Assay for Glutathione S-Transferase (GSTA2) using HepaRG (AID 2283497). In outline: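 qRT-PCR readout of GSTA2 transcript, normalized to three housekeeping genes, fitted bidirectionally against 0.5% DMSO baseline. Differentiated HepaRG cells received compound for 48 h at 8 concentrations (top 100 uM, half-log steps).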

Read-out in assay [4]: Glutamate-cysteine ligase catalytic (GCLC), GCLC (gene 2729)
As to the kind of experiment: LTEA_HepaRG_GCLC: Life Technologies and Expression Analysis (LTEA) Assay for Glutamate-cysteine ligase catalytic (GCLC) using HepaRG (AID 2283498). The method, boiled down: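 HepaRG, 48 h exposure, 8-pt half-log series from 100 uM, 0.5% DMSO vehicle; TaqMan qRT-PCR for GCLC mRNA, housekeeping-normalized; bidirectional curve fit vs DMSO baseline.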

Read-out in assay [5]: growth arrest and DNA damage 45 (GADD45G), GADD45G (gene 10912)
As to the kind of experiment: LTEA_HepaRG_GADD45G: Life Technologies and Expression Analysis (LTEA) Assay for growth arrest and DNA damage 45 (GADD45G) using HepaRG (AID 2283499). In outline:
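GADD45G transcript level by qRT-PCR (housekeeping-normalized: ACTB, GAPDH, POLR2A) after 48 h chemical treatment of a single HepaRG lot in serum-free induction medium; eight-point half-log series up to 100 uM in 0.5% DMSO, duplicates, up- or down-regulation scored.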

Read-out in assay [6]: Glutamate-cysteine ligase regulatory (GCLM), GCLM (gene 2730)
Briefly: LTEA_HepaRG_GCLM: Life Technologies and Expression Analysis (LTEA) Assay for Glutamate-cysteine ligase regulatory (GCLM) using HepaRG (AID 2283500). The method, boiled down: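 Endpoint is GCLM transcript level by qRT-PCR, normalized to three housekeeping genes, after 48 h chemical exposure of human HepaRG cells (0.5% DMSO vehicle, top 100 uM, half-log dilutions). Fitting was bidirectional relative to DMSO.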

Read-out in assay [7]: Glutathione S-transferase M3 (GSTM3), GSTM3 (gene 2947)
Briefly: LTEA_HepaRG_GSTM3: Life Technologies and Expression Analysis (LTEA) Assay for Glutathione S-transferase M3 (GSTM3) using HepaRG (AID 2283501). The method, boiled down: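 GSTM3 transcript levels came from Fluidigm TaqMan qRT-PCR normalized to three housekeeping genes, fitted in both directions against DMSO. HepaRG cultures received chemicals for 48 h in serum-free induction medium (0.5% DMSO), 8 half-log concentrations up to 100 uM, duplicate.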

Read-out in assay [8]: Heat shock 70 kDa protein 1 (HSPA1A), gene 3303
As to the kind of experiment: LTEA_HepaRG_HSPA1A: Life Technologies and Expression Analysis (LTEA) Assay for Heat shock 70 kDa protein 1 (HSPA1A) using HepaRG (AID 2283502). The method, boiled down: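 Cells were plated and cultured for 48 h, then switched to serum-free induction medium. Chemicals were added at eight half-log concentrations up to 100 uM for 48 h. RNA was then isolated and HSPA1A measured by qRT-PCR with bidirectional curve fitting against DMSO.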

Read-out in assay [9]: Hypoxia-inducible factor 1-alpha (Homo sapiens) (UniProt Q16665)
Briefly: LTEA_HepaRG_HIF1A: Life Technologies and Expression Analysis (LTEA) Assay for Hypoxia-inducible factor 1 (HIF1A) Trancription factor using HepaRG (AID 2283503). In outline:
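HIF1A transcript level read by qRT-PCR (ACTB, GAPDH, POLR2A normalization) after 48 h chemical exposure of HepaRG cultures. Eight half-log concentrations, top 100 uM, 0.5% DMSO vehicle, duplicates; bidirectional curve fit against DMSO baseline.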

Read-out in assay [10]: 3-Hydroxy-3-Methylglutaryl-CoA Synthase 2 (HMGCS2), HMGCS2 (gene 3158)
As to the kind of experiment: LTEA_HepaRG_HMGCS2: Life Technologies and Expression Analysis (LTEA) Assay for 3-Hydroxy-3-Methylglutaryl-CoA Synthase 2 (HMGCS2) using HepaRG (AID 2283504). In outline: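 Readout is HMGCS2 transcript by qRT-PCR, housekeeping-normalised (ACTB/GAPDH/POLR2A) and fitted bidirectionally against 0.5% DMSO. Differentiated HepaRG cells received chemicals 48 h, duplicate wells, eight half-log concentrations topping at 100 uM.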

Read-out in the next assay: HGF (gene 3082)
Briefly: LTEA_HepaRG_HGF: Life Technologies and Expression Analysis (LTEA) Assay for Hepatocyte Growth Facto (HGF) using HepaRG (AID 2283505). The method, boiled down: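 HGF transcript was quantified by TaqMan qRT-PCR against three housekeeping genes after 48 h treatment of HepaRG cells. Exposure ran in duplicate over eight half-log steps topping at 100 uM in 0.5% DMSO vehicle.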

Read-out in assay [11]: Insulin Like Growth Factor 1 (IGF1), IGF1 (gene 3479)
Briefly: LTEA_HepaRG_IGF1: Life Technologies and Expression Analysis (LTEA) Assay for Insulin Like Growth Factor 1 (IGF1) using HepaRG (AID 2283506). The method, boiled down: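 Cells are thawed, plated and cultured 48 h, then exposed in duplicate to chemical (highest 100 uM, half-log steps, 0.5% DMSO) for another 48 h. Total RNA is analysed by Fluidigm qRT-PCR for IGF1 expression relative to vehicle.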

Read-out in assay [12]: Intercellular Adhesion Molecule 1 (ICAM1), ICAM1 (gene 3383)
Briefly: LTEA_HepaRG_ICAM1: Life Technologies and Expression Analysis (LTEA) Assay for Intercellular Adhesion Molecule 1 (ICAM1) using HepaRG (AID 2283507). In outline: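 ICAM1 transcript levels measured by qRT-PCR, normalized to three housekeeping genes (ACTB, GAPDH, POLR2A), after 48 h chemical exposure of HepaRG cells. Duplicate eight-point half-log series from 100 uM in 0.5% DMSO; gain or loss fitted against vehicle.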

Read-out in assay [13]: Insulin-like growth factor-binding protein 1 (IGFBP1), IGFBP1 (gene 3484)
Briefly: LTEA_HepaRG_IGFBP1: Life Technologies and Expression Analysis (LTEA) Assay for Insulin-like growth factor-binding protein 1 (IGFBP1) using HepaRG (AID 2283508). In outline: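 Read-out is qRT-PCR transcript level normalized to three housekeeping genes, fitted in both directions against 0.5% DMSO. Differentiated HepaRG cells received eight half-log concentrations (top 100 uM) in duplicate for 48 h in serum-free induction medium.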

Read-out in assay [14]: Interleukin 6 Receptor (IL6R), IL6R (gene 3570)
Briefly: LTEA_HepaRG_IL6R: Life Technologies and Expression Analysis (LTEA) Assay for Interleukin 6 Receptor (IL6R) using HepaRG (AID 2283510).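 For AC50: differentiated human HepaRG liver cells in serum-free induction medium.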 The method, boiled down:
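Cells were thawed, plated and cultured 48 h, then medium was changed to serum-free induction medium. Chemicals were added in duplicate (100 uM top, half-log steps, 0.5% DMSO) for 48 h. Lysates were analyzed by qRT-PCR for IL6R expression.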

Read-out in assay [15]: Potassium channel subfamily K member 1 (KCNK1), KCNK1 (gene 3775)
As to the kind of experiment: LTEA_HepaRG_KCNK1: Life Technologies and Expression Analysis (LTEA) Assay for Potassium channel subfamily K member 1 (KCNK1) using HepaRG (AID 2283511). The method, boiled down:
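HepaRG, 48 h exposure, 8-pt half-log series top 100 uM, 0.5% DMSO vehicle, duplicates. Readout: KCNK1 transcript by qRT-PCR (Fluidigm array), housekeeping-normalized; bidirectional curve fit relative to DMSO baseline.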

Read-out in assay [16]: Keratin 19 (KRT19), KRT19 (gene 3880)
As to the kind of experiment: LTEA_HepaRG_KRT19: Life Technologies and Expression Analysis (LTEA) Assay for Keratin 19 (KRT19) using HepaRG (AID 2283512). The method, boiled down: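 KRT19 transcript measured by TaqMan qRT-PCR, referenced to three housekeeping genes, after HepaRG cells received test chemicals for 48 h. Eight half-log concentrations, top 100 uM, 0.5% DMSO vehicle; increases and decreases both fitted.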

Read-out in assay [17]: JUN Transcription Factor, JUN (gene 3725)
Briefly: LTEA_HepaRG_JUN: Life Technologies and Expression Analysis (LTEA) Assay for JUN Transcription Factor using HepaRG (AID 2283513). The method, boiled down:
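Read-out is JUN transcript level by TaqMan qRT-PCR, normalized to ACTB, GAPDH and POLR2A, after 48 h chemical treatment of HepaRG cells. Concentration-response spanned eight half-log points up to 100 uM in 0.5% DMSO.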

Read-out in assay [18]: Lipase C (LIPC), LIPC (gene 3990)
Briefly: LTEA_HepaRG_LIPC: Life Technologies and Expression Analysis (LTEA) Assay for Lipase C (LIPC) using HepaRG (AID 2283514). In outline:
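HepaRG, 48 h exposure, 8-pt half-log series from 100 uM in 0.5% DMSO, duplicates. Readout: LIPC mRNA by Fluidigm qRT-PCR, housekeeping-normalized (ACTB/GAPDH/POLR2A). Gain or loss fitted bidirectionally against DMSO baseline.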

Read-out in assay [19]: Interleukin 6 (IL6), IL6 (gene 3569)
Briefly: LTEA_HepaRG_IL6: Life Technologies and Expression Analysis (LTEA) Assay for Interleukin 6 (IL6) using HepaRG (AID 2283509). The method, boiled down:
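qRT-PCR read-out of IL6 transcript, normalized to three housekeeping genes, after 48 h chemical exposure of HepaRG cells; 8-point half-log series, top 100 uM, 0.5% DMSO vehicle. Bidirectional curve fitting against DMSO baseline.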

Activity calls are given as the source filed them. Rule for the calls: active = hit-call score of the fitted dose curve at least 0.9, where 1 is the maximum; inactive = score below 0.9.

Chain of Hypoxia-inducible factor 1-alpha (Homo sapiens) (Q16665 whole entry, looked up): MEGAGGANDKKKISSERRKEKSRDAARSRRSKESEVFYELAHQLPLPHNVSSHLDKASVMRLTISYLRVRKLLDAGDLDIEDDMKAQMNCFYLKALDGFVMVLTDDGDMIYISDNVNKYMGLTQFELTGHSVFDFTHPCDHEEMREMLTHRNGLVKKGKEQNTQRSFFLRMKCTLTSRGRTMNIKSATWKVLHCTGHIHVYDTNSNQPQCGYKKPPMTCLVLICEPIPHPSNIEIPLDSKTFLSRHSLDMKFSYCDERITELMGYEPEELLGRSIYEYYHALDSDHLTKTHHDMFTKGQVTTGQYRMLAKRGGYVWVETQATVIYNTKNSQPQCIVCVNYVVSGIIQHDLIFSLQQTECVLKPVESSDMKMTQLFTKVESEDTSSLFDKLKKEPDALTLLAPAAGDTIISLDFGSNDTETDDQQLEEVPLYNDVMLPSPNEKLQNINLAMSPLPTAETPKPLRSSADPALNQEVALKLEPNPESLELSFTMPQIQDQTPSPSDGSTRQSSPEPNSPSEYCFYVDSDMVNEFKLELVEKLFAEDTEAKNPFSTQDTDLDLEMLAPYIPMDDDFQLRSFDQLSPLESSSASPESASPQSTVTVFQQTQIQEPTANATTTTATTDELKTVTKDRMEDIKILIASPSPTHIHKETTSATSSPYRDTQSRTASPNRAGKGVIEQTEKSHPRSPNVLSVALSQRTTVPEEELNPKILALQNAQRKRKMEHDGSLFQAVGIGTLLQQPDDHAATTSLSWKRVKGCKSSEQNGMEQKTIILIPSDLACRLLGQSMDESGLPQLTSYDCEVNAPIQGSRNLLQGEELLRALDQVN

On to `C=C(C)C(=O)OCCC(F)(F)C(F)(F)C(F)(F)C(F)(F)C(F)(F)C(F)(F)F`, for which the call in assay [1], in assay [2], in assay [3], in assay [4], in assay [5] and in assay [6] was inactive. For the same molecule, the result (in assay [7]; in assay [8]; in assay [9]; in [10]; with HGF (gene 3082); in [11]) was inactive. Moreover, the molecule was classed as inactive in assay [12], in assay [13], in assay [14], in assay [15], in assay [16] and in assay [17]. Moreover, the molecule was classed as inactive in assay [18].

With `CCC(C)(C)C1CCC(O)CC1` (stereo not given), the result in [1], in assay [2], in [3], in [4], in [5] and in assay [6] was inactive. The outcome (in assay [7]; in assay [8]; in [9]; in assay [10]; with HGF (gene 3082); in assay [11]) was inactive. Further, the outcome in assay [12], in assay [13], in [19], in assay [14], in assay [15] and in [18] was inactive.

Take `CC(=O)NC1(c2cccc(F)c2)CCN(CC[C@@]2(c3ccc(Cl)c(Cl)c3)CN(c3ccccc3)C(=O)CO2)CC1`: the AC50 in assay [1] is 3.17 µM (active); in assay [2], 38 µM (active); in assay [3], 65.1 µM (active); in assay [5], 41.5 µM (active); in assay [8], 27.9 µM (active); in assay [11] it was 13.1 µM (active). For the same molecule, the AC50 in [12] is 49 µM (active); in [13] it was 41.5 µM (active); in assay [14], 77.5 µM (active); in assay [17] it was 62.1 µM (active). The molecule was called inactive (in assay [4]; in assay [6]; in assay [7]; in assay [9]; in assay [10]; in the assay with HGF (gene 3082)). Also, the molecule was called inactive in assay [15] and in [18].
